Experiment [1] has as its target T1, Serine/threonine-protein kinase Nek9 (Homo sapiens) (UniProt Q8TD19).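 Note: each value is a mean percent inhibition of NEK9.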
T1 sequence (whole entry): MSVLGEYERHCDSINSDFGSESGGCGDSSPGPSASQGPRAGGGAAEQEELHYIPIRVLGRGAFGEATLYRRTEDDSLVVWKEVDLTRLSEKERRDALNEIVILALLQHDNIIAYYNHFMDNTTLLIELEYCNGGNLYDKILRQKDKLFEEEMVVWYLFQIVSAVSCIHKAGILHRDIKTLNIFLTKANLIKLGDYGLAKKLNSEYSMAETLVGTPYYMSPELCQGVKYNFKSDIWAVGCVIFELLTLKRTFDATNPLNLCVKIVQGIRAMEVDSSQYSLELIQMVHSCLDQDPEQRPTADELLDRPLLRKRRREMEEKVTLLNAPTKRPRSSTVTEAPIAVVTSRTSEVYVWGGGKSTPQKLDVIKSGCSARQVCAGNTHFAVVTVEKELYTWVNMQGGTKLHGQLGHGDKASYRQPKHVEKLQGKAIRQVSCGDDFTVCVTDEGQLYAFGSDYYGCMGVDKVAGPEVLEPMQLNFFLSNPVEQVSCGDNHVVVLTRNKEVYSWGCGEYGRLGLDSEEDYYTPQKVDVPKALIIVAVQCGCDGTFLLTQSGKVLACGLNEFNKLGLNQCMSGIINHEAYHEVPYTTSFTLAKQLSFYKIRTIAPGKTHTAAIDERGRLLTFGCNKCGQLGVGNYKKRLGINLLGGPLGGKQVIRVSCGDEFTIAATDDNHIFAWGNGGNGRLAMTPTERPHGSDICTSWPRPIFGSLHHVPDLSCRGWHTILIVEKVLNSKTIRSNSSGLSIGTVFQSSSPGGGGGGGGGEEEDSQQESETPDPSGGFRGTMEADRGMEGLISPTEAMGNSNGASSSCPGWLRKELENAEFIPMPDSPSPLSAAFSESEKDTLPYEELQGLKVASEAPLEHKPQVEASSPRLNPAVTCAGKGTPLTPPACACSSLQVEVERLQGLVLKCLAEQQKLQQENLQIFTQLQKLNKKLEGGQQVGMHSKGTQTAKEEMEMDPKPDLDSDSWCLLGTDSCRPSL
Particulars: at 1 µM.

Experiment [2] has as its target Serine/threonine-protein kinase PLK1 (Homo sapiens) (UniProt P53350). To be noted: at 0.1 µM.
The target is the same in experiment [3]. Particulars: at 1 µM.
Experiment [4] addresses T2, Dual specificity protein kinase TTK (Homo sapiens) (UniProt P33981).
T2 sequence (whole entry): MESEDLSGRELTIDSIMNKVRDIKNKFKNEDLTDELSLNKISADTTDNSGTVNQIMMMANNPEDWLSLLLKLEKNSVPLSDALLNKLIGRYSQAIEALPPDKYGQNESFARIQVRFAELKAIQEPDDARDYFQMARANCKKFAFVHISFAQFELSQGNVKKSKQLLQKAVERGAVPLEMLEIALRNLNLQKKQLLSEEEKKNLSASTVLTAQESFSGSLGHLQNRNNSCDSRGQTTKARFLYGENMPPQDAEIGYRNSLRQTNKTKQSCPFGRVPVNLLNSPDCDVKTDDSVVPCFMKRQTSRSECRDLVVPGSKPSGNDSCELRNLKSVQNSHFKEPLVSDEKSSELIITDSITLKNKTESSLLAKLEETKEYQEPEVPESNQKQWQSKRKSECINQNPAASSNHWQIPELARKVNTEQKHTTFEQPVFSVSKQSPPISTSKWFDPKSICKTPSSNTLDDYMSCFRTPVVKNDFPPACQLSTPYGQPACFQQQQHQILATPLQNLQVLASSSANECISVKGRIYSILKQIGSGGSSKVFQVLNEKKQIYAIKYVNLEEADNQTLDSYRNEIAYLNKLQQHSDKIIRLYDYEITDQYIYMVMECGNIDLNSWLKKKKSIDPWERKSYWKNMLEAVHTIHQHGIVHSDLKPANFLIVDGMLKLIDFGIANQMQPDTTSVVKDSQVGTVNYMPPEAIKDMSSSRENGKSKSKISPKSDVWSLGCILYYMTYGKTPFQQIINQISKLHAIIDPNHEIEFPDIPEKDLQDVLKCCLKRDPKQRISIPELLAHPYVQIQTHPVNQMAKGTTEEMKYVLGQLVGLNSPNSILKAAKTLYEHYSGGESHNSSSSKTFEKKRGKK
Particulars: at 0.1 µM.

Experiment [5] deals with T3, Receptor-type tyrosine-protein kinase FLT3 (Homo sapiens), P36888 [D835Y].
T3 sequence (whole entry): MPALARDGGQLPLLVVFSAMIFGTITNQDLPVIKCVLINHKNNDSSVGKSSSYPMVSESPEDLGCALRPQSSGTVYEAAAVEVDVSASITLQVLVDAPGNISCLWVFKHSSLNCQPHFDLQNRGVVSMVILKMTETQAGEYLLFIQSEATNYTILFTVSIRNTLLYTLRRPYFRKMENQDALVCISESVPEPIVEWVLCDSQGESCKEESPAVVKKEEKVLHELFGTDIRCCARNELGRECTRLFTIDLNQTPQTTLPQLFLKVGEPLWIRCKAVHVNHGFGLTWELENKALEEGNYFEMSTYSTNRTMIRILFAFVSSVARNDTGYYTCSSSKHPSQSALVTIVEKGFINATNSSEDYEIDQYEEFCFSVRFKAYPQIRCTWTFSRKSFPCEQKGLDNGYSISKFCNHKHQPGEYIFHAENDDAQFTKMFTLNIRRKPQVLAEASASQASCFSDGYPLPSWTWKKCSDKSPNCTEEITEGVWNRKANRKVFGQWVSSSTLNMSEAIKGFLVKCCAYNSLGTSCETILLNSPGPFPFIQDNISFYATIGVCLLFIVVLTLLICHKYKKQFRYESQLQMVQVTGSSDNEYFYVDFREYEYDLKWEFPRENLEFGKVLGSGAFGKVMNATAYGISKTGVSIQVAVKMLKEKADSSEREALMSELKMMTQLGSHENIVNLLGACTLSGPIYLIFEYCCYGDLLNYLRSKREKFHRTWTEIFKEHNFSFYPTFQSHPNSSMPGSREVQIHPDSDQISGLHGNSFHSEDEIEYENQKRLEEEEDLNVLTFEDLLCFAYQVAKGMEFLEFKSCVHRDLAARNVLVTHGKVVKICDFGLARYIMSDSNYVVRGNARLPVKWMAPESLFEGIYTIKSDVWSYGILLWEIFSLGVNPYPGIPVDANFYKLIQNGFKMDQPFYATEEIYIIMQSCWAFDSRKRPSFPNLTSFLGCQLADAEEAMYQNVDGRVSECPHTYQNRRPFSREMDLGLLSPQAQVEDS
Particulars: at 1 µM.

The target of experiment [6] is Vascular endothelial growth factor receptor 3 (Homo sapiens) (UniProt P35916). Particulars: at 0.1 µM.
Chain of Vascular endothelial growth factor receptor 3 (Homo sapiens) (P35916 whole entry): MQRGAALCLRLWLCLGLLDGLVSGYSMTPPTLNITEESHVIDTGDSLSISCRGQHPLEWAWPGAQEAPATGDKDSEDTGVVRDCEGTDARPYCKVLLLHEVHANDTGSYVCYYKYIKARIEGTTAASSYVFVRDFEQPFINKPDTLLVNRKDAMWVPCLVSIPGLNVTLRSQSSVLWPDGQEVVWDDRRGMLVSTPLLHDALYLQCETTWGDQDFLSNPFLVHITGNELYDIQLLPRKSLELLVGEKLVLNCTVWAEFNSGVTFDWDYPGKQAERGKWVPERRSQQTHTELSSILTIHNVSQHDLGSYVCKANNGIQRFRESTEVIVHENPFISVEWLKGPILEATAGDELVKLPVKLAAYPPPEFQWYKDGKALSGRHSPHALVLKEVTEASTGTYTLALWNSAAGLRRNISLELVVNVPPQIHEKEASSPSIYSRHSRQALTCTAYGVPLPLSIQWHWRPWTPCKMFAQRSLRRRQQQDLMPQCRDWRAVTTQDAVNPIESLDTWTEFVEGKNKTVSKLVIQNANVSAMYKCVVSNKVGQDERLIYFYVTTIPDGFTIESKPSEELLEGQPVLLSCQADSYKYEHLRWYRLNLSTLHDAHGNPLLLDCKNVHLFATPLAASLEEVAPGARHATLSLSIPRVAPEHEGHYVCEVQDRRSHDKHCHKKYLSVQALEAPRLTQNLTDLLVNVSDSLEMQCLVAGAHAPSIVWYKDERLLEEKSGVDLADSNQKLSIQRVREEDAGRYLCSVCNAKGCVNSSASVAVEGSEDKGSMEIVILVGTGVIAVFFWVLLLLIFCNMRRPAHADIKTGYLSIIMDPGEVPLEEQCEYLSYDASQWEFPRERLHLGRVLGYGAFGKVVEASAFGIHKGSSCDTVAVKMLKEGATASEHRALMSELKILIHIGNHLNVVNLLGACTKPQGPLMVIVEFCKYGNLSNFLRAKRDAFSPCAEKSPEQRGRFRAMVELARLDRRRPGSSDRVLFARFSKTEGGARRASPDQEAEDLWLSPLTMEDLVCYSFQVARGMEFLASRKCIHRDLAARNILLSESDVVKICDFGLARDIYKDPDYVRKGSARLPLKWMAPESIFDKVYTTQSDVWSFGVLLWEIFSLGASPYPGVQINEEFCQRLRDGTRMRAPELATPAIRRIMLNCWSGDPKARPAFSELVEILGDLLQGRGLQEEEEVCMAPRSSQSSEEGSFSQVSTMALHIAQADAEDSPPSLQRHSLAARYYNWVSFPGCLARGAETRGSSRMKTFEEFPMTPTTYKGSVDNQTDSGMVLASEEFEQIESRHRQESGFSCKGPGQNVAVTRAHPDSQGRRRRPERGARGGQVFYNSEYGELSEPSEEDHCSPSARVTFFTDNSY
Experiment [7] shares this target. To be noted: at 1 µM.
In experiment [8] the target is Macrophage colony-stimulating factor 1 receptor (Homo sapiens) (UniProt P07333). To be noted: at 0.1 µM.
Chain of Macrophage colony-stimulating factor 1 receptor (Homo sapiens) (P07333 whole entry): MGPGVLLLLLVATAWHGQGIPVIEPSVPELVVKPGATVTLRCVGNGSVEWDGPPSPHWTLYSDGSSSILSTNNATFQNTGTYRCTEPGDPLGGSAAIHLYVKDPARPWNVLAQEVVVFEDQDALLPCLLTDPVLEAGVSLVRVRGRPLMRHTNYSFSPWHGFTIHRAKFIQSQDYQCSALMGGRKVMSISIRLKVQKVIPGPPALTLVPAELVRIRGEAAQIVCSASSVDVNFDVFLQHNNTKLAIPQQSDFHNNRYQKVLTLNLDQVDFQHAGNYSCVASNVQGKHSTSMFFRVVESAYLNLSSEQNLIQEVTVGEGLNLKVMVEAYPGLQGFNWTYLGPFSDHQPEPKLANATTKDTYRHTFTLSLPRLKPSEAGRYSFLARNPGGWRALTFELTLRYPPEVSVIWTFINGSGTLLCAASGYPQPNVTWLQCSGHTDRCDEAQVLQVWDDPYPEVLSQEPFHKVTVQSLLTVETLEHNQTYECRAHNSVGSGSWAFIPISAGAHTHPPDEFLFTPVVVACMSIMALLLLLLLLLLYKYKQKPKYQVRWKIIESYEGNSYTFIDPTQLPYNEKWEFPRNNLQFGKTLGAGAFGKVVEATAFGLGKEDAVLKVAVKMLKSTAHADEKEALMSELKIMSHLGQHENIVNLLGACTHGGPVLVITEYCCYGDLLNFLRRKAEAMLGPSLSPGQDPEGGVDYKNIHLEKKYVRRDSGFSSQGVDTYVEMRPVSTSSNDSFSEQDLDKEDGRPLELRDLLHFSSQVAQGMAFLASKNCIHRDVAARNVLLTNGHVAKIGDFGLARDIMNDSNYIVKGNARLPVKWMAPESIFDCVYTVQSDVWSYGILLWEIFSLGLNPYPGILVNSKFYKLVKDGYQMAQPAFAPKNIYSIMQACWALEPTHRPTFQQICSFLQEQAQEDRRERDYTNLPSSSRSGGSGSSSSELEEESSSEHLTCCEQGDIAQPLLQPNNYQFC
The target is the same in experiment [9]. To be noted: at 1 µM.
The target in experiment [10] is Tyrosine-protein kinase Fyn (Homo sapiens) (UniProt P06241). To be noted: at 0.1 µM.
Chain of Tyrosine-protein kinase Fyn (Homo sapiens) (P06241 2-537 limits assumed): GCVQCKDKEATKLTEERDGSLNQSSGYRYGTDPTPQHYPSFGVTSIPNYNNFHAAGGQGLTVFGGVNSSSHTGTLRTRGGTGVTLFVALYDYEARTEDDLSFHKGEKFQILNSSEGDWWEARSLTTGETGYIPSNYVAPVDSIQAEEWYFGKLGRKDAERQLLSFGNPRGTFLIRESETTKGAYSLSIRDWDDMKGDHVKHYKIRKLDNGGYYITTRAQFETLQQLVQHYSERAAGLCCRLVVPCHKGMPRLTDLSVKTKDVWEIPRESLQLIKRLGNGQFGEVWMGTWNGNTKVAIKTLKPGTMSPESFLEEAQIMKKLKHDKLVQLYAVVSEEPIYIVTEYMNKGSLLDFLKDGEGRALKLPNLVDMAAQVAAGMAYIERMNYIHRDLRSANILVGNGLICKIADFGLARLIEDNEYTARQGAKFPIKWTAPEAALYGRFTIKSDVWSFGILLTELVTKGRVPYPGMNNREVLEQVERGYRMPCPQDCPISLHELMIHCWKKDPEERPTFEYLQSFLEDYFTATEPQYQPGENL

By inhibition is commonly meant the change of the read-out against control, counted positive when it falls.

Chain of Serine/threonine-protein kinase PLK1 (Homo sapiens) (P53350 whole entry): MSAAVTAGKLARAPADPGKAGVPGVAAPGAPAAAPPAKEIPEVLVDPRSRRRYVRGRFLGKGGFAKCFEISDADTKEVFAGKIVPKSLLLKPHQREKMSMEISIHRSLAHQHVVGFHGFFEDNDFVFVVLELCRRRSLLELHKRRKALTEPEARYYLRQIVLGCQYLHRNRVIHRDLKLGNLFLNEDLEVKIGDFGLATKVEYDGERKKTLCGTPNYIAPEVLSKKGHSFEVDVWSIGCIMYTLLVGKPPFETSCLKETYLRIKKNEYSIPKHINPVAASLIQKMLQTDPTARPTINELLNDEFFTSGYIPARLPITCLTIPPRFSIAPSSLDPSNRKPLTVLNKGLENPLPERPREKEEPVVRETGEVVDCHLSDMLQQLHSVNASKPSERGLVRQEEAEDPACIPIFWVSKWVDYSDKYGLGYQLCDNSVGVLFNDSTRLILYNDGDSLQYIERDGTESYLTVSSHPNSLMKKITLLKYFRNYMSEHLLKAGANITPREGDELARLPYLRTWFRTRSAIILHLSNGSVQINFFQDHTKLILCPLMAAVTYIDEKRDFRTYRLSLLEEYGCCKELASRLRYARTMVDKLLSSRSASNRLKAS

For `Cn1cc(C=C2C(=O)Nc3cccnc32)c2ccccc21`, the inhibition in experiment [1] was 4.67%; in [2], 2.71%; in experiment [3], 1.58%; in [4] it was 9.66%; in experiment [5], 77.5%; in experiment [6] it was 4.88%. For the same compound, the inhibition in experiment [7] stood at 30.3%; in [8], 6.48%; in experiment [9], 30.9%; in [10], 4.64%.

Regarding `COc1cccc(-n2ncc3c(N/N=C/c4cccc(F)c4)ncnc32)c1`, the inhibition is 3.11% in experiment [1]; 3.32% in [2]; 3.39% in experiment [3]; 6.88% in [4]; 14.1% in [5]; -8.81% in experiment [6]. The inhibition in experiment [7] is -1.89%; in experiment [8], -0.57%; in [9] it was 3.43%; in experiment [10], 4.02%.

In the case of `Cc1ccc(C(=O)NC2CCCCC2)cc1-c1ccc(C(=O)NCC2CC2)cc1`, the inhibition in experiment [1] was -4.93%; in [2], 3%; in [3], 2.23%; in experiment [4], 2.82%; in experiment [5], -1.53%; in experiment [6], 3.84%. Moreover, the inhibition was 5.49% in experiment [7], -0.58% in experiment [8], 5.17% in experiment [9] and -0.84% in experiment [10].

For `COc1ccc(-c2coc3ncnc(N)c23)cc1`, the inhibition in [1] is 6.24%; in [2], 3.82%; in experiment [3], 3.47%; in experiment [4] it was 10.9%; in experiment [5], -3.79%; in [6], 0.69%. For the same compound, the inhibition in experiment [7] was -0.08%; in experiment [8], 4.17%; in experiment [9] it was 2.83%; in experiment [10] it was 0.65%.

Turning to `Nc1nc(-c2ccc3c(c2)C(=Cc2cc(Br)c(O)c(Br)c2)C(=O)N3)cs1`, the inhibition in experiment [1] was 8.59%; in experiment [2], 0.43%; in experiment [3] it was 3.62%; in experiment [4], 2.39%; in [5], 3.47%; in experiment [6], 4.68%. For the same compound, the inhibition is 6.47% in [7], -1.81% in experiment [8], 2.56% in experiment [9] and -0.03% in experiment [10].

`Fc1cccc(COc2ccc(Nc3ncnc4sc(-c5cccs5)cc34)cc2Cl)c1`: the inhibition in experiment [1] was 2.21%; in experiment [2], 1.64%; in [3], 2.97%; in experiment [4], 2.43%; in [5] it was 4.36%; in [6], 3.77%. Further, the inhibition in experiment [7] is 3.65%; in experiment [8], 0.1%; in experiment [9] it was 11.2%; in experiment [10], 1.11%.

Consider `COc1cc(C)c(NC(=O)CN(C)C)cc1Nc1nc(Nc2cccc(F)c2C(N)=O)c2cc[nH]c2n1`, for which the inhibition in experiment [1] was 2.11%; in experiment [2], 70.5%; in [3], 92.2%; in [4] it was 24.2%; in experiment [5], 4.71%; in experiment [6], -3.04%. The inhibition in [7] stood at 1.77%; in [8] it was 3.71%; in experiment [9] it was 26.6%; in [10] it was 1.54%.

Regarding `CC1=C(C(=O)Nc2ccc3[nH]ncc3c2)C(c2ccc(F)cc2)NC(=O)N1` (stereo not given), the inhibition is 3.09% in experiment [1]; 2.01% in [2]; 1.91% in experiment [3]; 3.79% in experiment [4]; -1.48% in experiment [5]; 18.2% in experiment [6]. Moreover, the inhibition in experiment [7] turned out to be 15.4%; in experiment [8] it was 1.12%; in [9], 0.9%; in experiment [10], 1.72%.

For `O=C1NC(=O)C(c2cccc(Cl)c2)=C1Nc1ccc(O)c(Cl)c1`, the inhibition in experiment [1] was found to be 8.97%; in [2], 2.84%; in experiment [3], 3.21%; in experiment [4], 2.22%; in experiment [5] it was 3.58%; in experiment [6], 1.15%. The inhibition is 13.3% in experiment [7], 5.89% in [8], 46.8% in experiment [9] and 2.3% in experiment [10].

Consider `O=C1NC(=O)C(c2ccccc2Cl)=C1Nc1cccc(O)c1`, for which the inhibition in experiment [1] was -5.12%; in experiment [2] it was 3.44%; in experiment [3] it was 3.38%; in [4], 2.7%; in experiment [5] it was 3.87%; in experiment [6] it was 3.25%. Moreover, the inhibition in experiment [7] is 3.79%; in [8], -1.08%; in [9] it was 2.71%; in experiment [10] it was 1.1%.

Values taken from ChEMBL document CHEMBL1961873, “Compounds: GSK PKIS; Assays: Nanosyn kinase panel” (2012).
